# Screen size: about 31,000 sequences; about 1,400 (4.5%) were called active. Many of the other results were omitted from the sample, so actives are more common in it than they were. Unmarked numbers belong to inactive results.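 The calls were made as follows: active = median seed-adjusted z-score above 1 or below -1; inactive = the rest.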
# Test: Novel Modifiers of Survival Motor Neuron (SMN) Protein: Gene Identification via Genome-wide siRNA Screen;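 also: luminescence tracks full-length SMN protein made from the SMN2 reporter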
# Conditions: HEK293T SMN2-luciferase reporter, siRNA knockdown, 72 h; actives lie on both sides
# Procedure, shortened: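 HEK293T cells stably expressing an SMN2 splicing/cDNA-luciferase reporter were reverse-transfected with a druggable-genome siRNA library and read by luminescence at 72 hours; hits defined by MAD score above 1.0 or below -1.0.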
row,Sequence,median seed-adjusted z-score
1,CUCUUAUAGUUGAUCGUGATT against ATAD2B,0.0192
2,CAAUAAGACUGAGUUAUUATT against ETNK1,0.299
3,GGACUUUGCUGCCUAAAUUTT against PIP5K1A,0.0924
4,CUGGAUGAGGUGUACCUUATT against XPNPEP1,-1.5 (active)
5,CAUCUUAUCUACAUCUUAUTT against KCNK18,0.115
6,CAAUGGACAGAAUACACUUTT against ZNF614,0.0971
7,GGCACUUAAGGUUCGCUAUTT against PPP4C,1.15 (active)
8,GCUGCUUGUGGAUUCGCUATT against TLN2,-0.0106
9,CAAAAGUAUUCUUAGGAAATT against SLC25A15,-0.0116
10,GUAGGACCCUAAUAUCGAUTT against TEP1,-0.495
11,GGAAGGUUGCUAUAGUGGATT against SSX2IP,-0.0799
12,GGGAUGUUCUUAGAAGUUUTT against BIK,0.0492
13,AGACAGCUGCGAAUCUGGATT against MEFV,0
14,GAAUUUUGUGGUUACACUATT against POLR1D,-0.0409
15,AGAUCGAGCCGGACAUGAUTT against NACC1,1.59 (active)
16,GCAUGACGACUGAACUGAUTT against MDH1B,-1.13 (active)
17,GGACGUACAGUGGUGGUAATT against ABCA3,-0.363
18,CUAUGAAAAUUGCAGGAGATT against GCM2,-0.241
19,GCAACAUGCAGAUAGGUUATT against PHF14,0.354
20,CAAUCUAUUAAGAAAUGUUTT against RPE,0.616
21,CAAGCUGUCUAAGUCCAAATT against NOVA1,-0.486
22,CAGCUAUAAUCGUUUAUGATT against RAB22A,0.321
23,AGGUUUCAGUGGUUUGGAUTT against COL1A1,0
24,GGAUCGGAUAAAUAACAGUTT against HEY2,-0.0831
25,AGAGGGCACUGGACCUGAATT against UQCRB,0.348
26,GGUUGUUGUAUACUUGCAATT against LIPJ,0.295
27,CGAUCGACUCGGUGACUUUTT against COL7A1,1.08 (active)

row,Sequence,median seed-adjusted z-score
1,GCAUCUAAUACUUAUGGAATT against MS4A4A,0.296
2,CACCAGACAUCAAAAUCAATT against ATF7,0.903
3,GCACGUACCGCUUCGAAAATT against SLC4A10,0.026
4,GACCUUCCUAGUUUCCUGATT against GIPC1,0
5,GGAUUACGUAUCAGACAUATT against CNGA1,-1.08 (active)
6,CUAUACUCUUCGCUCCUAUTT against SIGMAR1,-1.4 (active)
7,GCACUACUCCGAGAAGUUATT against NEK6,-0.674
8,CAAUCCUGACUCAAACUAATT against RAG2,0.138
9,CGUGGAAGAUUUUCACAGATT against ZNF174,0.035
10,AGAUGGAGUUUGAUCCUAATT against POLR2G,-4.19 (active)
11,GGACUGCACUACUCCAUGATT against ADAMTS2,-0.338
12,CUCUGGUAGAAUCCAAUUATT against GIN1,-0.0585
13,GCACUCGAGUAAUUAGCAATT against DOCK10,-0.201
14,GAACUUCACUUAGGACAUUTT against ATP6V1G1,0.311
15,CUGAUGAUCUACUCAUAUATT against TEKT1,0.222
16,CAAUGUCCGGAAGCAGUUUTT against ACAD8,1.06 (active)
17,GCAGUACAGUGAAUGCCGATT against AKAP8,-0.252
18,GGUCUGCACUCAUCACUAUTT against MGAT4A,0.134
19,CCAUGGCAGUACCAACUAGTT against CREM,-2.37 (active)
20,GAACUUAGCUAAAUUGACUTT against BCHE,0.117
21,GGAUCAUGCUGAGAUGCAATT against RASAL2,0
22,GCCCAUUUCAUCAACCUGATT against PRDM15,0.258
23,GGGAAUAUCUCUUCCGACATT against ACTL7A,1.1 (active)
24,CCAGACCACUUGCUAUGAATT against GATA6,0.546
25,CUGUGAGAAUUGUUGCUCUTT against TRIP6,1.03 (active)
26,CAUGGACGAGAUCAAGGAATT against AGXT,0.017
27,GAAAUUGACAUGUUGGAUATT against ANXA4,-0.0932
